The values that follow come from PubChem BioAssay (EPA / NIEHS).

Experiment [1] can be described thus: Tanguay_ZF_120hpf_PFIN_legacy: (Legacy) Oregon State University Tanguay Lab 120 Hour Post-fertilization zebrafish Assay for Pectoral Fin Malformation (AID 2283648).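 Note: each larva judged yes or no for fin defect by brightfield with dead larvae skipped.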 An outline of the steps: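 5D WT zebrafish; pronase dechorionation 4 hpf; 1 embryo/well at 6 hpf; static exposure to 120 hpf, 28C, sealed, foil-covered; final DMSO 0.64% v/v; 5 uM trimethyltin chloride positive control; fin defect scored yes/no.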

A short description of experiment [2]: Tanguay_ZF_120hpf_CFIN_legacy: (Legacy) Oregon State University Tanguay Lab 120 Hour Post-fertilization zebrafish Assay for Caudal Fin Malformation (AID 2283649). An outline of the steps:
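Dechorionated 5D wild-type zebrafish, static exposure 6–120 hpf, 28C, sealed and dark, 0.64% v/v DMSO final. Binary fin-malformation call at 120 hpf, brightfield; gain of signal vs DMSO baseline.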

Experiment [3] in a line: Tanguay_ZF_120hpf_PIG_legacy: (Legacy) Oregon State University Tanguay Lab 120 Hour Post-fertilization zebrafish Assay for Pigmentation Malformation (AID 2283650). An outline of the steps:
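Pronase dechorionation at 4 hpf; embryos plated at 6 hpf, one per well; static exposure, sealed and foil-covered, 28C, to 120 hpf; pigmentation read by brightfield, binary; DMSO 0.64% baseline, 5uM trimethyltin chloride positive control.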

The nature of experiment [4]: Tanguay_ZF_120hpf_CIRC_legacy: (Legacy) Oregon State University Tanguay Lab 120 Hour Post-fertilization zebrafish Assay for Circulatory Malformation (AID 2283651). In short, it runs like this:
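Dechorionated wild-type 5D zebrafish embryos, one per well, statically exposed from 6 to 120 hpf at 28C with 0.64% DMSO; circulatory malformation scored present/absent by brightfield microscopy at 120 hpf, dead embryos excluded.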

Experiment [5] in a line: Tanguay_ZF_120hpf_SWIM_legacy: (Legacy) Oregon State University Tanguay Lab 120 Hour Post-fertilization zebrafish Assay for Swim Bladder Malformation (AID 2283654).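 Note: swim bladder malformation in each larva scored yes or no under brightfield.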 In short, it runs like this:
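Embryos lacking chorions were exposed individually and statically to test chemical from 6 to 120 hpf at 28C, with 0.64% DMSO as vehicle. At 120 hpf, swim bladder malformation was recorded as present or absent by brightfield microscopy.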

Experiment [6] can be described thus: Tanguay_ZF_120hpf_TRUN_legacy: (Legacy) Oregon State University Tanguay Lab 120 Hour Post-fertilization zebrafish Assay for Truncated Body (AID 2283655). An outline of the steps:
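Whole-embryo zebrafish screen: dechorionated 5D embryos, static exposure 6–120 hpf, 28C, sealed foil-covered plates, 0.64% DMSO. Binary truncation call; gain of signal versus DMSO baseline.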

The nature of experiment [7]: Tanguay_ZF_120hpf_NC_legacy: (Legacy) Oregon State University Tanguay Lab 120 Hour Post-fertilization zebrafish Assay for Notochord and Tail Malformation (AID 2283656). In short, it runs like this: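 Dechorionated Tropical 5D wild-type zebrafish embryos, one per well from 6 hpf, statically exposed to 120 hpf at 28C in 0.64% DMSO final. Notochord distortion scored present/absent by brightfield; dead embryos excluded.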

Experiment [8] is described as follows: Tanguay_ZF_120hpf_TR_legacy: (Legacy) Oregon State University Tanguay Lab 120 Hour Post-fertilization zebrafish Assay for Touch Response (AID 2283667). An outline of the steps:
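5D WT embryos; static exposure to 120 hpf, 28C, sealed/dark; DMSO 0.64% v/v final. TR scored present/absent; dead embryos excluded. Pos ctrl 5uM trimethyltin chloride.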

Experiment [9] can be described thus: Tanguay_ZF_120hpf_ActivityScore_legacy: (Legacy) Oregon State University Tanguay Lab 120 Hour Post-fertilization zebrafish Assay Score for Activity (AID 2283742). An outline of the steps:
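Embryos are staged, enzymatically dechorionated at 4 hpf, placed individually at 6 hpf, then held in test chemical (0.64% DMSO) at 28C until 120 hpf. Mortality and malformations are scored by brightfield, with non-mortality endpoints skipped for dead embryos.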

The nature of experiment [10]: UKN2_HCS_IMR90_neural_migration: University of Konstanz (UKN) Leist Lab Neural Crest Cell Migration Assay in human induced IMR90 Pluripotent Stem Cells (UKN2) (AID 2284204; active = hit-call score of the fitted dose curve at least 0.9, where 1 is the maximum; inactive = score below 0.9). The conditions noted are these: actives raise or lower the signal. An outline of the steps:
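Migration of human IMR90-derived neural crest cells into a stopper-defined gap is imaged after 24 h chemical treatment. Activity is fitted bidirectionally relative to DMSO.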

A short description of experiment [11]: UKN4_HCS_LUHMES_neurite_outgrowth: University of Konstanz (UKN) Leist Lab Neurite Outgrowth Assay in human LUHMES cells (UKN4) (AID 2284206; active = hit-call score of the fitted dose curve at least 0.9, where 1 is the maximum; inactive = score below 0.9). The following applies: actives raise or lower the signal. In short, it runs like this:
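Human LUHMES neuronal precursors, differentiated 2 days then replated without cAMP and GDNF, exposed to compounds for 24 h. Neurite area imaged by high-content microscopy after calcein-AM live staining; Hoechst H-33342 for viability; bidirectional fit versus DMSO.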

Experiment [12] is described as follows: UKN4_HCS_LUHMES_cell_viability: Viability Assessment in the University of Konstanz (UKN) Leist Lab Neurite Outgrowth Assay in human LUHMES cells (UKN4) (AID 2284232; active = hit-call score of the fitted dose curve at least 0.9, where 1 is the maximum; inactive = score below 0.9). In short, it runs like this:
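LUHMES precursors differentiated 2 days, replated at 30000 cells/well without cAMP/GDNF, then compound-treated 24 h. Viability from Hoechst H-33342 and calcein-AM live staining (30 min) by high-content fluorescence imaging; bidirectional fit versus DMSO.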

The nature of experiment [13]: UKN2_HCS_IMR90_cell_viability: Viability Assessment in the University of Konstanz (UKN) Leist Lab Neural Crest Cell Migration Assay in human induced IMR90 Pluripotent Stem Cells (UKN2) (AID 2284233; active = hit-call score of the fitted dose curve at least 0.9, where 1 is the maximum; inactive = score below 0.9;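 note: viability of neural crest cells differentiated from IMR90 iPSC measured by calcein-AM fluorescence imaging; cells exposed to compound for 24 h after a 24 h migration phase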). An outline of the steps: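 Human IMR90-derived neural crest cells were allowed to migrate for 24 h into a cell-free zone, then exposed to test chemicals for 24 h. Calcein-AM and Hoechst staining with high-content imaging gave viability, analysed against DMSO baseline.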

Experiment [14] deals with human CYP2C9, CYP2C9 (gene 1559) (UniProt P11712). As to the kind of experiment: NVS_ADME_hCYP2C9: NovaScreen (NVS) CYP450-related Enzyme Activity (ADME) Assay for human CYP2C9 (AID 2283108). An outline of the steps: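 Fluorescence readout of CYP2C9 activity (SF9-expressed human enzyme) at 0.75 h. The primary screen used 10 uM in duplicate, with concentration-response follow-up for actives; acetonitrile was the negative control.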
Sequence of human CYP2C9, CYP2C9 (gene 1559) (P11712 whole entry, looked up): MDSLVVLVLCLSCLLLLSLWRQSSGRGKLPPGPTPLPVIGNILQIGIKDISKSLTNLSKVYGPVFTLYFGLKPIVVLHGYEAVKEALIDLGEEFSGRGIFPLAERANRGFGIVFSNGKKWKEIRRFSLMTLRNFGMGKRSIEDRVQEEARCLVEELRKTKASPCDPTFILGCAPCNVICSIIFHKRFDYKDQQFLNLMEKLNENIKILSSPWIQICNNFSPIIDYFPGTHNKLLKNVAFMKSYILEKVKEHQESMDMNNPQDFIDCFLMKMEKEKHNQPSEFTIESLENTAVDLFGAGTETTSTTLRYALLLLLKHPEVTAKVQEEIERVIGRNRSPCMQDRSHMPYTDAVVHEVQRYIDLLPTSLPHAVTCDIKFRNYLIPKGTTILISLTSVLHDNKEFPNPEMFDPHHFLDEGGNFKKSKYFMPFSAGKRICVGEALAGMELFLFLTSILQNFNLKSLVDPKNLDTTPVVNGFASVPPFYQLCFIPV

For experiment [15], the system named is DIO2 (gene 1734). The experiment in a line: CCTE_GLTED_hDIO2: CCTE's human Deiodinase 2 (DIO2) Inhibition Assay, Great Lakes Toxicology and Ecology Division (GLTED) Lab (AID 2284050). In short, it runs like this:
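Cell-free human DIO2 incubated 3 h with chemical; liberated iodide quantified by Sandell-Kolthoff absorbance. Triplicate plates; loss of signal fitted vs DMSO.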

Experiment [16] concerns the target human Thromboxane A2 Receptor (TXA2), TBXA2R (gene 6915) (UniProt P21731). The experiment in a line: NVS_GPCR_hTXA2: NovaScreen (NVS) G Protein-Coupled Receptor Assay for human Thromboxane A2 Receptor (TXA2) (AID 2283282).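 Note: actives reduce bound radioligand signal relative to DMSO baseline.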 In short, it runs like this: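 Filter scintillation counting of bound radioligand, human platelet protein, 1 h exposure. Single-concentration duplicates (25 uM) first, concentration-response follow-up for actives. Binding loss scored against DMSO baseline.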

Experiment [17] concerns the target Glucocorticoid receptor (Homo sapiens) (UniProt P04150). The experiment in a line: NVS_NR_hGR: NovaScreen (NVS) Nuclear Receptor Binding Assay for human Glucocorticoid Receptor (GR) (AID 2283363).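 Note: activity is loss of specific radioligand binding signal relative to DMSO.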 In short, it runs like this: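 Competitive displacement of a labelled ligand was measured on cell-free receptor preparations after 16 h exposure. Initial testing used 25 uM in duplicate with plate controls; confirmed actives went into concentration series.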

A short description of experiment [18]: CCTE_Padilla_ZF_144hpf_TERATOSCORE: (Legacy) CCTE's 144 Hour Post-fertilization zebrafish Assay Teratoscore, Padilla Lab (AID 2283679; active = hit-call score of the fitted dose curve at least 0.9, where 1 is the maximum; inactive = score below 0.9;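 note: zebrafish embryos with chorions exposed by immersion from 6-8 hpf to 5 dpf with daily renewal; teratogenicity score from eye scoring of death hatching and malformations at 144 hpf; higher score means more developmental defects relative to DMSO baseline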). In short, it runs like this: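 Larvae scored by eye at 144 hpf for death, hatching and malformations after a day in clean Hanks'. Before that, daily-renewed exposure at 80 uM (0.4% DMSO, 26C) from roughly 6-8 hpf through 5 dpf, 4 embryos per chemical.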

Experiment [19] has as its target THRA (gene 7067) (UniProt P10827). As to the kind of experiment: TOX21_TRA_COA_Antagonist_Followup_ratio: Tox21 Thyroid Hormone Receptor alpha Antagonism through Coactivator Recruitment Follow-Up Assay, Ratio (AID 2283953). In short, it runs like this:
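520:495 nm emission ratio (excitation 340 nm) reports fluorescein-SRC-2 peptide recruitment to GST-TRα LBD by TR-FRET with Tb anti-GST antibody. Values were normalized to DMSO (0%) and T3 control wells (100%); loss of signal indicated antagonism.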

Experiment [20] has as its target THRB (gene 7068) (UniProt P10828). The experiment in a line: TOX21_TRB_BLA_Antagonist_Followup_ratio: Tox21 Thyroid Hormone Receptor beta Antagonism Beta-lactamase (BLA) Follow-Up Assay, Ratio (AID 2283958). An outline of the steps: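 HEK293T cells with a GAL4-TRb LBD fusion and UAS-bla reporter, 3,000 cells/well in phenol red-free DMEM with 2% charcoal-stripped FBS. Exposed 18 h at 37C to 11 concentrations in triplicate; CCF4 460:530 nm ratio after 2 h, DMSO-referenced.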

Several values for one entry are separate records, joined by “and”; a condition that tells them apart may be missing. Equal values may be shown once. Records with an inconclusive call do not appear. Activity calls are given as the source filed them. Rule for the calls, unless noted: active = hit-call score of the fitted dose curve at least 0.9, where 1 is the maximum; inconclusive = response in the unintended direction; inactive = score below 0.9.

Sequence of THRB (gene 7068) (P10828 whole entry, looked up, the tested form may be a part): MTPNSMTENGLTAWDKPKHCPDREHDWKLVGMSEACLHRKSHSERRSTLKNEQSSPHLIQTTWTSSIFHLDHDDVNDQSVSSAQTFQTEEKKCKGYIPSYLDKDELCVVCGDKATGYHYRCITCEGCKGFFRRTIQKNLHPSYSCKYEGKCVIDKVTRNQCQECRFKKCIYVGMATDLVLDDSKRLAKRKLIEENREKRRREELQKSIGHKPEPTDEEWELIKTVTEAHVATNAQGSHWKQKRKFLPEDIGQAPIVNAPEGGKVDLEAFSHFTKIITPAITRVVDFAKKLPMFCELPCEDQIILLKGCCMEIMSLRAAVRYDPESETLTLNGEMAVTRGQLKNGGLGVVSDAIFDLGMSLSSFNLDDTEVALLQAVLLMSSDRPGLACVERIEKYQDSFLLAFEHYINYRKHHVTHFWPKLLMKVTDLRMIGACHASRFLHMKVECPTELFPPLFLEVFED
Sequence of Glucocorticoid receptor (Homo sapiens) (P04150 whole entry, looked up): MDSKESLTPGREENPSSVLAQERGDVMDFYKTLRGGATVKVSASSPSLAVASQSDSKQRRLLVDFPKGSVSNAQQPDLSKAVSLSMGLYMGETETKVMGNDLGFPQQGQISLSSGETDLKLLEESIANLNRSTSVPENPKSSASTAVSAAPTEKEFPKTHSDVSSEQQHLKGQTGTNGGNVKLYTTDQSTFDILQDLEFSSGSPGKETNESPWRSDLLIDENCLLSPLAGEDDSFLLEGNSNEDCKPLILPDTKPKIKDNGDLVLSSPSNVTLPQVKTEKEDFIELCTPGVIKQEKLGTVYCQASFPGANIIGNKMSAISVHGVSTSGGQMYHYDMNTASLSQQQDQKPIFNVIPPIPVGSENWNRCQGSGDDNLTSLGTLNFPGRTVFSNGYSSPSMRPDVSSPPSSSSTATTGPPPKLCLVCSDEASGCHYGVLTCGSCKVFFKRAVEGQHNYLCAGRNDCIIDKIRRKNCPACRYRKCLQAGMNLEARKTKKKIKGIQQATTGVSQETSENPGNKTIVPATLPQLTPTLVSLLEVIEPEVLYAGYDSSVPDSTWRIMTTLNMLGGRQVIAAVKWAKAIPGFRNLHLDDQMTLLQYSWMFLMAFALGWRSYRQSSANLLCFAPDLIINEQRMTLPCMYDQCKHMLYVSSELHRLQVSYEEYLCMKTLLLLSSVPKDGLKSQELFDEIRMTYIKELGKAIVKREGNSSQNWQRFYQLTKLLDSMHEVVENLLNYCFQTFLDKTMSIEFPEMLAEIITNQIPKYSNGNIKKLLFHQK
Sequence of THRA (gene 7067) (P10827 whole entry, looked up, the tested form may be a part): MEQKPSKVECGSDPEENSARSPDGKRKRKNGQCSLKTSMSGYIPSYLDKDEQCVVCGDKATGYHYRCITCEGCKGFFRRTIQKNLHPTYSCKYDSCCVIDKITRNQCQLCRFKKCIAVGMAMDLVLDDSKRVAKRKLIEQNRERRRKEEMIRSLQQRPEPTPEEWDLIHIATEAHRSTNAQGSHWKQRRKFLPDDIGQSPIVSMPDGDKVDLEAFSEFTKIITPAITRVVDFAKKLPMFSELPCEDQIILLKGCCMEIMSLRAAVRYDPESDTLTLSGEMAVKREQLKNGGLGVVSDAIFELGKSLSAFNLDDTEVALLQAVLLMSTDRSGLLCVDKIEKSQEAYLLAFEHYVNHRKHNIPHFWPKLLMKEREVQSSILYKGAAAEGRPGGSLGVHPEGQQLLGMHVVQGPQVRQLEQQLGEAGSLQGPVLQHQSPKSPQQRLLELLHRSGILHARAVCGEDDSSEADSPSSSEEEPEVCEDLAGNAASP
Sequence of human Thromboxane A2 Receptor (TXA2), TBXA2R (gene 6915) (P21731 whole entry, looked up): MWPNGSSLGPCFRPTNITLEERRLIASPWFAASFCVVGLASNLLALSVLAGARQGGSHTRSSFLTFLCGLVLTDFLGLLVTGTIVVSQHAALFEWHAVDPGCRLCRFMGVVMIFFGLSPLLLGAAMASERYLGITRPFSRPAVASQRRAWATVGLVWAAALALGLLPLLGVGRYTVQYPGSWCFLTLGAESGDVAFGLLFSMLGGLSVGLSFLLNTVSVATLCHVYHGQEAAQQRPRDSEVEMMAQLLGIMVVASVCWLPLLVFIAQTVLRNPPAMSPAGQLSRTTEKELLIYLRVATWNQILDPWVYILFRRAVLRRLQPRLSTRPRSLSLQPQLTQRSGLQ

As for `CCC(C)=NO`, the call in [1], in experiment [2], in [3], in [4], in experiment [5] and in experiment [6] was inactive. Also, the result in experiment [7], in experiment [8] and in experiment [9] was inactive.
One may read the AC50 as the concentration at which the activity in the assay is half-maximal. With `Oc1cccc2ccccc12`, the result in experiment [10], in experiment [12] and in experiment [13] was inactive. For the same molecule, the concentration at half-maximal activity (AC50) in [11] is 26.3 µM (active).
For `Sc1nc2ccccc2s1`, the concentration at half-maximal activity (AC50) in [14] is 1.9 µM (active). Moreover, the result in [15] was inactive.
Regarding `CCCCCCCCCC/C=C/C1CC(=O)OC1=O` (stereo not given), the molecule was called inactive in experiment [16].
Take `CCCCC(CC)COC(=O)CS` (stereo not given): the AC50 in experiment [17] was 25 µM (active).
For the molecule `CC(C)n1c(/C=C/[C@@H](O)C[C@@H](O)CC(=O)O)c(-c2ccc(F)cc2)c2ccccc21`, the half-maximal activity concentration (AC50) in experiment [18] is 447 nM (active) and 111 nM (active). For the same molecule, the outcome in experiment [19] and in experiment [20] was inactive.
